High-throughput results deposited in PubChem BioAssay by National Center for Advancing Translational Sciences (NCATS).
Shown are actives, neighbours in structure and some others; about 7.9% of the full set was active somewhere.
HCV inh – HCV inhibition. Huh7.5.1 HCVcc-Cre infection, luciferase reporter, 44 h. AID 651820. 3.4% of 340,000 active. Potency, µM (doses to about 41.8 µM), inactives show top-dose activity change, negative = inhibition, most hits filed as inhibitors; active means well fitted inhibition curve with a large enough effect; inconclusive means small, poorly fitted or top-dose-only effect, or another doubt; inactive means no such curve, though single readings can be large or run the other way; further: potency means the concentration at half of the fitted maximal effect
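Whole-lifecycle infectious HCVcc-Cre system; cells 1,000/well, compound then virus (~0.5 moi) added 4 h after plating, 44 h culture. Luciferase read 15 sec following 15 min substrate incubation, room temp.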
FMDV antiviral – foot and mouth disease virus antiviral activity | FMDV antiviral cell-based qHTS | Potency, µM (highest dose often 57.9 µM), inactives show top-dose activity change, negative = inhibition, most hits filed as inhibitors | 1.2% of 410,000 active | AID 1159524; calls by dose curve; tested in HEK293T cells; further: read-out not given here; potency means the concentration at half of the fitted maximal effect; nearly all actives have a fitted effect of over 45% in size
HCMV antiviral – inhibitors of human cytomegalovirus. activity change, negative = inhibition, % at 57.5 µM. AID 1259415. HFF cells, HCMV-luciferase reporter, 72 h; active compounds read low. 4.5% of 410,000 active; in the data active means activity change below about -60%; inconclusive means no clear call, values can overlap the other calls; inactive means above about -39%
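Two compound doses tested in HFFs infected with HCMV-luciferase, MOI 1 PFU/cell, 72 h at 37C. Lysate luminescence read with OneGlo; data normalized against buffer-only and 10uM Salinomycin inhibitor controls.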
Marburg entry inh – Marburg virus entry inhibition. Marburg virus pseudotyped entry inhibition, cell reporter. Potency, µM (top dose mostly 37.8 µM), for inactives: at the top dose activity change, negative = inhibition, usual class: inhibitors. 1.8% of 300,000 active; calls by dose curve; tested in HEK293 cells; further: potency means the concentration at half of the fitted maximal effect
Lassa entry inh – blocks Lassa virus binding to or entry into cells | Lassa virus pseudotype entry inhibition, cell reporter | 1.2% of 300,000 active | Potency, µM (doses to about 37.9 µM), inactives show at the top dose activity change, negative = inhibition, hits mostly inhibitors; calls by dose curve; tested in HEK293 cells; further: potency means the concentration at half of the fitted maximal effect; nearly all actives have a fitted effect of over 50% in size
An asterisk follows results filed as active; ? = inconclusive; . = no result given; ! = not confirmed by another sample; [ ] = remark or other dose. On the % scale 0 is the no-effect control and ±100 the full control effect.

SMILES | HCV inh | FMDV antiviral | HCMV antiviral | Marburg entry inh | Lassa entry inh
NC(=O)CSc1nnnn1-c1cccc(O)c1 | . | -6.1% | 98.2 | . | -1.9%[46.1 µM]
COc1ccc(N2CCN(c3cc(C)c4ccc(O)cc4n3)CC2)cc1 | 2.7% | -23.0% | 4.7 | . | .
N/C(CCCN1CCCCC1)=N\O | . | . | . | 4.1% | .
COc1ccc(CNC(=O)Nc2cccc(C(F)(F)F)c2)cc1OC | -22.3% | 0.0% | ? | ? | ?
NC(=S)N/N=C/c1ccccc1O | 0.8% | -10.1% | -22.3 | . | .
Cc1ccc(CNC(=O)C2CCC(CNc3nc(=S)[nH]c4ccccc34)CC2)cc1 (stereo not drawn) | ? | -24.4% | -17.2 | 3.55µM* | -13.5%
O=C(Nc1cccc(N2CCC(NCc3cnn(-c4ccccc4)n3)CC2)c1)c1cccnc1 | . | -16.3% | . | . | .
Cc1ccccc1Cc1c(C)nc2c(C(=O)N3CCN(Cc4ccc5c(c4)OCO5)CC3)cnn2c1C | 14.1µM* | ? | ? | -3.7% | -5.0%
CCOc1cc2[nH]c(=O)n(Cc3ccc(C(=O)NCCCN4CCC(C)CC4)cc3)c(=O)c2cc1OCC | ? | -8.6% | -64.4* | ? | -0.1%
OCCNc1c2ccccc2nc2c(F)c(F)c(F)c(F)c12 | ? | 22.4µM* | -23.4 | ? | ?
COc1ccccc1N1CCN(C(=O)c2cnn(-c3ccc(F)cc3F)c2C2CCNCC2)CC1 | . | -6.4% | -7.6 | . | 9.4%[46.1 µM]
COc1ccc(/C=N/NC(=O)c2nc(-c3ccccc3)cc(-c3ccccc3)n2)cc1O | ? | -10.1% | 27.4 | 17.8µM* | ?
CCOc1cc([C@@H]2C[C@H]3CN(c4ccccc4)C(=O)[C@]34CCCN24)ccc1OC | ? | 4.5% | -68.6* | ? | .
Cc1ccc(/C=N/n2c(COc3ccccc3)n[nH]c2=S)o1 | 7.2% | -8.9% | -90.4* | . | .
COc1cccc(NC(=O)COC(=O)c2ccccc2C(=O)N2CCN(c3ccccc3)CC2)c1 | ? | 17.8µM* | ? | ? | ?
COc1cccc(C(=O)Nc2ccccc2OCc2cc(=O)n3cc(C)ccc3n2)c1 | . | -20.4% | 2.2 | . | -2.0%[46.1 µM]
CCOC(=O)c1c(CSc2ccc(C)cc2)n(C)c2cc(Br)c(O)c(CN(C)C)c12 | ? | ? | -62.7* | . | .
CC1CCN(CCOc2cccc(Br)c2)CC1 | 1.4% | 10.1% | -22.0 | ? | ?
O=C1C(n2ccc3ccccc32)c2cc(Cl)ccc2N1Cc1ccc(Cl)nc1 (stereo not drawn) | . | . | -30.8 | . | .
COc1cc(C(C)=O)ccc1OCC(=O)Nc1ccccc1N1CCCCC1 | ? | ? | -37.5 | ? | ?
COc1ccccc1NC(=O)CSc1oc(-c2ccc(F)cc2)nc1S(=O)(=O)c1ccc(Br)cc1 | . | -11.4% | 1.1 | 4.5%[46.1 µM] | 10.1%[46.1 µM]
COC(=O)/C(=C1/Oc2cc(C)oc(=O)c2S1)C(F)(F)F | 10µM* | 28.2µM* | ? | ? | ?
Cc1ccc2c(-c3ccnc(Nc4ccccc4)n3)c(-c3ccc(F)cc3)nn2n1 | . | . | . | . | 25µM*
COc1ccccc1Oc1ccc2c(c1)C(=O)N(c1cccc(O)c1)C2=O | 22.2% | 2.3% | -4.7 | 10.4% | ?
CCOC(=O)c1noc2ncn(CC(=O)Nc3ccc(OC)c(Cl)c3)c(=O)c12 | . | -22.6% | -2.4 | . | 14.6%[46.1 µM]
SMILES | HCV inh | FMDV antiviral | HCMV antiviral | Marburg entry inh | Lassa entry inh
COc1ccc(OC)c(Nc2ncnc3sccc23)c1 | ? | -0.8% | 45.9 | . | .
N.N.N.N.N.N.N.N.N.N.N.N.N.N.O.O.[Ru+4].[Ru+5].[Ru+5] | . | . | . | ? | -26.2%
COc1ccc(-c2cc(C(=O)OCC(=O)N(C)C3CCS(=O)(=O)C3)c3ccccc3n2)cc1OC (stereo not drawn) | 3.16µM* | -14.8% | -23.0 | ? | ?
COc1cc(NC(=O)c2cnc(N)s2)cc(C(=O)Nc2cccc(C(F)(F)F)c2)c1 | ? | -1.7% | -31.2 | . | .
CCOc1cc(/C=N\NC(=O)c2ccc(NC(=O)C(C)(C)C)cc2)ccc1OC(=O)c1cccc(C)c1 | 3.16µM* | 8.91µM* | -11.1 | 2.59µM* | 6.51µM*
CC(=O)NCCC(=O)Nc1sc2c(c1-c1nc3ccccc3[nH]1)CCCC2 | 11.2µM* | 10.7% | -16.0 | -6.0% | -16.8%
COc1ccc(C)cc1NC(=O)C1CCN(S(=O)(=O)c2cc(Br)cc3c2N(C(C)=O)CC3)CC1 | . | -9.0% | 11.4 | 16.0%[46.1 µM] | ?
COc1ccc(CNc2ncnc3onc(-c4ccc(F)cc4)c23)cc1 | . | -27.5% | -13.5 | . | 11.9%[46.1 µM]
Cc1ccc(C(=O)NC(=C(Cl)Cl)S(=O)(=O)c2ccccc2)cc1 | 11.2µM* | ? | -69.6* | ? | ?
COc1ccccc1N(C)S(=O)(=O)c1ccc(C(=O)Nc2cccc(Br)c2)cc1 | 12.6µM* | ? | 46.1 | ? | ?
COc1ccc(-c2cc(C(F)(F)F)n3nc(C(=O)Nc4cccc(C(F)(F)F)c4)c(Br)c3n2)cc1 | . | 4.7% | -13.9 | . | 25.1%[46.1 µM]
COc1ccc(CCn2c(=N)c(C(=O)NC3CCCC3)cc3c(=O)n4ccccc4nc32)cc1OC | 7.2% | -25.4% | -38.1 | . | .
O=C1[C@H]2[C@H]3[C@H](O)[C@H](O)C/C(=N\OCc4ccccc4)[C@H]3CC[C@H]2C(=O)N1C[C@@H]1CCCO1 | . | . | . | -6.8%[14.2 µM] | .
CC(C)NC(=O)/C(C#N)=C/c1cccc(NC(=O)c2ccccc2Cl)c1 | -1.7% | 14.1µM* | 41.4 | ? | 7.2%
Cc1ccc(C(=O)Nc2ccc3c(c2)CCC3)cc1 | -25.9% | -20.4% | -74.4* | ? | 16.4µM*
Cc1ccc(C(=O)N/C(=C/c2ccc(-c3ccc([N+](=O)[O-])cc3)o2)C(=O)NCCCN(C)C)cc1 | -79.1% | -19.4% | ? | 3.98µM* | ?
CC(Oc1cccc(Cl)c1)C(=O)Nc1ccccc1N1CCCC1 (stereo not drawn) | -4.4% | -28.0% | 22.0 | 4.4% | ?
COCCn1c(=O)[nH]c2cc(C(=O)NCc3ccccc3Cl)ccc2c1=O | . | -12.5% | -68.7* | ? | ?
Cc1ccc(S(=O)(=O)N2CCN(CC(=O)N/N=C\c3ccc(Cl)c([N+](=O)[O-])c3)CC2)cc1 | 4.47µM* | -11.2% | ? | ? | -37.3%
Cc1oc(=O)c(NC(=O)c2ccc(Cl)cc2)cc1C(=O)c1ccccc1 | ? | ? | -33.2 | ? | 23.1µM*
COc1ccccc1N1CCN(C(=O)C2CCCN(S(=O)(=O)c3ccc4c(c3)CCCN4C(C)=O)C2)CC1 (stereo not drawn) | 10µM* | 28.2µM* | -88.6*! | 11.2µM* | ?
Cc1ccccc1-c1cc2nc(C)c(Cl)c(=O)n2[nH]1 | 11.3% | 40.9% | -29.8 | 12.6µM* | ?
COc1cc(NC(=O)CCn2cnc3ccccc3c2=O)cc(OC)c1 | . | -13.8% | 17.0 | . | 18.1%[46.1 µM]
C=CC[C@H](CC(=O)N(CCO)Cc1ccccc1)C(=O)N[C@H](COC(=O)[C@H](CC=C)CC(=O)OC(C)(C)C)Cc1ccccc1 | 11.2µM* | 0.0% | -27.4 | . | .
COc1ccc(C(CNC(=O)COc2ccc(F)cc2Br)N2CCCC2)cc1 (stereo not drawn) | ? | -23.8% | -60.5* | 4.47µM* | .
Cc1ncc2c(c1CNC(=O)c1ccc3c(c1)OCO3)CCN(C(=O)c1noc3c1CCCC3)C2 | . | -11.2% | . | . | .
COc1ccc(N2CCN(C(=O)c3cccc(-n4c(C)nc5cccnc54)c3)CC2)cc1 | . | ? | 0.0 | . | 5.3%[46.1 µM]
CCc1ccc(/C=N/Nc2ncnc3nc[nH]c23)cc1 | 10.0% | -25.7% | 35.7 | ? | 7.94µM*
